Source: PubChem (several laboratories)
BoNT F protease = inhibitors of Botulinum neurotoxin F light chain protease. Multiplex microsphere protease cleavage assay, flow cytometry. inhibition, % at 10 µM. 360,000 compounds, 0.22% hits. AID 588497; in the data active = inhibition above about 35%, passing the limit was not always enough; inconclusive = no clear call, values can overlap the other calls; note: plate controls were buffer without enzyme for full effect and enzyme alone for no effect
Autofluor counter = flagged as autofluorescent in microsphere protease counterscreen. fluorescence intensity (test concentration not listed). AID 624483. 360,000 compounds, 3.1% hits. compound autofluorescence counterscreen, microsphere flow cytometry; stronger effect = higher value; in the data active = fluorescence intensity above about 16000; inconclusive = no clear call, values can overlap the other calls
Anthrax LF inh2 = blocks Bacillus anthracis lethal factor protease; P15917; multiplex microsphere protease cleavage assay, LF; inhibition, % at 10 µM; 360,000 compounds, 0.12% hits; note: plate controls were buffer without enzyme for full effect and enzyme alone for no effect
MazEF act = activators of E. coli MazEF toxin-antitoxin RNase; AID 504720; P0AE70; 350,000 compounds, 0.32% hits; activation, % at 20 µM; FAM/BHQ RNA-DNA oligo cleavage fluorescence, 5 h; in the data active = activation above about 50%
Target sequence (P0AE70 whole entry, looked up): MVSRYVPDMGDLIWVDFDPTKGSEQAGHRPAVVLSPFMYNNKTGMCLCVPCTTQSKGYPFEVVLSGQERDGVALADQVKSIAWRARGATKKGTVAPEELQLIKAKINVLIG
VHR inh abs = DUSP3 (human) phosphatase inhibition | 290,000 compounds, 0.52% hits | inhibition, % at 13.3 µM | P51452 | recombinant VHR phosphatase, pNPP absorbance | AID 1654; in the data active = inhibition above about 50%
Target sequence (P51452 whole entry, looked up): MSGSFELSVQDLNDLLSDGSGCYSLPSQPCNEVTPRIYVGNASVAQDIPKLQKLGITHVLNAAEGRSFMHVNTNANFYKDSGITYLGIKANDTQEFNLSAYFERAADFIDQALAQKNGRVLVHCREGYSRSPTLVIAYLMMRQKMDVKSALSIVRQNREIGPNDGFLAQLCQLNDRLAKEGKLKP
BoNT A protease = blocks Botulinum neurotoxin A light chain protease | multiplex microsphere protease substrate cleavage, flow cytometry | inhibition, % at 10 µM | 360,000 compounds, 0.17% hits | AID 588499; note: plate controls were buffer without enzyme for full effect and enzyme alone for no effect
* = called active by the depositor. Sampled rows, rich in hits. Any-hit rate of the full collection: about 4.1%. Cut-off read from the data, not from the text of the source, unless noted: active = inhibition above about 30%; inconclusive = no clear call, values can overlap the other calls; inactive = below that.

How did CC(=O)NCCc1nc2cc(NC(=O)c3ccc(F)cc3)ccc2n1C do in these assays?
BoNT F protease: 4; Autofluor counter: 3545; Anthrax LF inh2: 10; MazEF act: 3; VHR inh abs: 2; BoNT A protease: -1

What do the screens show for `CCOC(=O)c1c(CN2CCCCC2)n(C)c2cc(Br)c(OC)cc12`?
BoNT F protease: -10; Autofluor counter: 4049; Anthrax LF inh2: 0; MazEF act: 1; VHR inh abs: 39; BoNT A protease: 0

How did CCC(SC1=N/C(=C/c2ccccc2)C(=O)N1c1ccccc1)C(=O)Nc1cc(C)on1 (stereo not drawn) do in these assays?
BoNT F protease: 5; Autofluor counter: 9422; Anthrax LF inh2: -5; MazEF act: 10; VHR inh abs: 12; BoNT A protease: 0

Results for Cc1ccc(C)n1-c1nccc(-c2ccco2)n1 ?
BoNT F protease: 1; Autofluor counter: 4413; Anthrax LF inh2: -4; MazEF act: 11; VHR inh abs: -12; BoNT A protease: 0

How did O=C(O)CSc1nnc(-c2ccncc2)n1C1CCCCC1 do in these assays?
BoNT F protease: 4; Autofluor counter: 19539*; Anthrax LF inh2: 0; MazEF act: 6; VHR inh abs: 22; BoNT A protease: inconclusive

What do the screens show for `CC1(C)C/C(=N\O)c2cc3c(nc2C1)CCCC3`?
BoNT F protease: -6; Autofluor counter: 23918*; Anthrax LF inh2: -1; MazEF act: -4; VHR inh abs: -15; BoNT A protease: -3

What do the screens show for `Cc1ccc(CNC(=O)Nc2ccccc2)c(C)c1`?
BoNT F protease: -8; Autofluor counter: 4642; Anthrax LF inh2: -2; MazEF act: 4; VHR inh abs: 14; BoNT A protease: 1

How did C=CCC(NC(C)c1ccccc1)c1ccco1 (stereo not drawn) do in these assays?
BoNT F protease: -3; Autofluor counter: 16630*; Anthrax LF inh2: 1; MazEF act: -5; VHR inh abs: 33; BoNT A protease: 0

What do the screens show for `COC(=O)Nc1ccc(OCC(=O)N2CCOCC2)cc1`?
BoNT F protease: 10; Autofluor counter: 2066; Anthrax LF inh2: 4; MazEF act: 1; VHR inh abs: -7; BoNT A protease: 1

What do the screens show for `COC(=O)c1sc2ncccc2c1OCc1ccc(Cl)cc1`?
BoNT F protease: -6; Autofluor counter: inconclusive; Anthrax LF inh2: inconclusive; MazEF act: 3; VHR inh abs: 17; BoNT A protease: -2

What do the screens show for `O=c1oc2cc(O)ccc2cc1-c1nc2c(s1)CCc1ccccc1-2`?
BoNT F protease: 7; Autofluor counter: 4485; Anthrax LF inh2: 17; MazEF act: inactive; VHR inh abs: 0; BoNT A protease: 47*

What do the screens show for `Cc1ccc(C(O)c2ncc(-c3cccc(C(F)(F)F)c3)[nH]2)cc1` (stereo not drawn)?
BoNT F protease: -2; Autofluor counter: 4020; Anthrax LF inh2: -1; BoNT A protease: 0

Results for COc1ccccc1C(=O)NC(CCSC)C(=O)NCc1ccncc1 (stereo not drawn) ?
BoNT F protease: -2; Autofluor counter: 6302; Anthrax LF inh2: -2; MazEF act: 7; BoNT A protease: 1

Results for CCOC(=O)N1CCN(Cc2nc3c(c(=O)[nH]c(=O)n3C)n2Cc2cc(C)ccc2C)CC1 ?
BoNT F protease: 2; Autofluor counter: 20382*; Anthrax LF inh2: 2; MazEF act: 0; VHR inh abs: -5; BoNT A protease: inconclusive

What do the screens show for `O=C(Nc1ccccc1F)NC1CCN(Cc2nnnn2Cc2ccc(F)cc2)CC1`?
BoNT F protease: -2; Autofluor counter: 23538*; Anthrax LF inh2: 1; MazEF act: 0; VHR inh abs: 29; BoNT A protease: 0

What do the screens show for `CCc1ccccc1NC1=NCC(=O)N1C1CCCC1`?
BoNT F protease: 0; Autofluor counter: 2237; Anthrax LF inh2: -2; MazEF act: -12; VHR inh abs: 53*; BoNT A protease: 0

What do the screens show for `CC1(C)OC(=O)N(CCc2ccccc2)C1(C)O` (stereo not drawn)?
BoNT F protease: -7; Autofluor counter: 25029*; Anthrax LF inh2: -2; MazEF act: -3; VHR inh abs: 17; BoNT A protease: -4

How did O=C(NCc1cccc(Cl)c1)c1ccc2c(c1)OCO2 do in these assays?
BoNT F protease: 0; Autofluor counter: 21016*; Anthrax LF inh2: 1; MazEF act: 3; VHR inh abs: -1; BoNT A protease: inconclusive

How did COc1ccc(NC(=O)C2CCN(c3cc(-c4ccccc4)nc4ncnn34)CC2)cc1OC do in these assays?
BoNT F protease: -1; Autofluor counter: 20978*; Anthrax LF inh2: 1; MazEF act: 8; VHR inh abs: 15; BoNT A protease: inconclusive

Results for Cc1ccc(C)c(NC(=S)N(CCc2nc3cc(C)c(C)cc3[nH]2)Cc2cccnc2)c1 ?
BoNT F protease: -10; Autofluor counter: 8853; Anthrax LF inh2: -3; MazEF act: 19; VHR inh abs: 53*; BoNT A protease: -1

Results for O=C1CC(Nc2ccc(N3CCOCC3)cc2)C(=O)N1Cc1ccccc1 (stereo not drawn) ?
BoNT F protease: -8; Autofluor counter: 22615*; Anthrax LF inh2: -3; MazEF act: -2; VHR inh abs: 1; BoNT A protease: -2

How did N#C/C(=C\c1ccccc1)C(=O)Nc1ccccn1 do in these assays?
BoNT F protease: 40*; Autofluor counter: 3958; Anthrax LF inh2: -17; MazEF act: 22; VHR inh abs: 9; BoNT A protease: -2

How did COC(=O)N(C)C[C@@H]1OCc2cnnn2CCCC(=O)N([C@@H](C)CO)C[C@H]1C do in these assays?
BoNT F protease: -3; Autofluor counter: 3090; Anthrax LF inh2: 2; MazEF act: 3; BoNT A protease: 0

What do the screens show for `CCN(CC)CCSc1nc(O)c(-c2ccccc2)c(=O)[nH]1`?
BoNT F protease: -3; Autofluor counter: 17285*; Anthrax LF inh2: -2; MazEF act: 4; VHR inh abs: 7; BoNT A protease: -2

What do the screens show for `COCCN(C(=O)COC(=O)c1ccc2[nH]c(C)c(C)c2c1)c1c(N)n(Cc2ccccc2)c(=O)[nH]c1=O`?
BoNT F protease: 1; Autofluor counter: 5908; Anthrax LF inh2: -2; MazEF act: -16; BoNT A protease: 2

What do the screens show for `Cc1ccc(C)c(OC(=O)C2CSC3(C)CCC(=O)N23)c1C` (stereo not drawn)?
BoNT F protease: 1; Autofluor counter: 6224; Anthrax LF inh2: 1; MazEF act: -4; BoNT A protease: 0

Results for O=C(/C=C/NNC(=O)c1ccccc1)c1ccc([N+](=O)[O-])cc1 ?
BoNT F protease: -2; Autofluor counter: 4048; Anthrax LF inh2: 3; MazEF act: 8; VHR inh abs: -17; BoNT A protease: 0

Results for C(=N\n1cnnc1)/c1ccccn1 ?
BoNT F protease: -2; Autofluor counter: 10185; Anthrax LF inh2: 3; MazEF act: 6; VHR inh abs: 4; BoNT A protease: -1
